Assay results from PubChem BioAssay (Tox21).
Results filed as inconclusive are left out. The source made the active and inactive calls. Unless noted, calls follow the shape of the dose curve; as a rule, active = well fitted curve in the direction sought with a large enough effect in the repeat runs; inconclusive = weak or mixed curves; inactive = no such curve, though single readings can be large; an effect the other way counts as inactive or inconclusive.

Key:
[1] = qHTS assay to identify small molecule antagonists of the estrogen related receptor (ERR) signaling pathway from Tox21 library - cell viability counter screen (AID 1224834); also: nearly all actives have a fitted effect of over 30% in size
Outline: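 ERR cells, 2,000/well; 6 h settle at 37 C/5% CO2; pin-tool compound transfer in DMSO; 17.5 h at 37 C; CellTiter-Fluor, 30 min; fluorescence intensity.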

[2] = target: Luciferin 4-monooxygenase (Photinus pyralis) (UniProt P08659); assay: qHTS assay to identify small molecule inhibitors of firefly luciferase (AID 1224835); also: series mostly up to about 120 µM; nearly all actives have a fitted effect of over 25% in size
Outline: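 Quantitative HTS format; KM concentrations of both substrates. Purified P. pyralis FLuc activity quantified from luminescence images.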

[3] = qHTS assay to identify small molecule agonists of the constitutive androstane receptor (CAR) signaling pathway - cell viability counter screen (AID 1224836); also: series mostly up to about 92 µM; nearly all actives have a fitted effect of over 45% in size
Outline: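 HepG2 cells stably carrying hCAR and a CYP2B6-2.2kb reporter; 15-concentration compounds plus PK11195 (final 0.75 uM), 23 hr at 37 C/5% CO2. Viability read by CellTiter-Fluor fluorescence.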

[4] = qHTS assay to identify small molecule antagonists of the constitutive androstane receptor (CAR) signaling pathway - cell viability counter screen (AID 1224837); also: series mostly up to about 92 µM; nearly all actives have a fitted effect of over 45% in size
Outline: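 Viability was measured with CellTiter-Fluor in a HepG2 line carrying stably transfected hCAR and a CYP2B6-2.2kb construct. Cells were exposed for 23 hr at 37 C to 15 compound concentrations with 50 nM CITCO as agonist.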

[5] = qHTS assay to identify small molecule antagonists of the estrogen related receptor signaling pathway with the pleiotropic PPARgamma coactivator (PGC) from Tox21 10K library - cell viability counter screen (AID 1224840; active = well fitted cell-killing curve with a large enough effect in the repeat runs, not every such curve was filed as active; also: nearly all actives have a fitted effect of over 40% in size)
Outline: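 Multiplexed viability counter screen in the PGC/ERR cell line: cells treated with DMSO-dissolved compounds for 17.5 hours at 37 C, then viability measured as CellTiter-Fluor fluorescence.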

[6] = qHTS assay to identify small molecule antagonists of the estrogen related receptor signaling pathway with the pleiotropic PPARgamma coactivator (PGC) from Tox21 10K library (AID 1224841; call rule not given here; also: series mostly up to about 92 µM; actives are mostly falling curves and most rising ones were filed inactive; nearly all actives have a fitted effect of over 50% in size)
Outline: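 Steps: plate 2,000 PGC/ERR cells per well; incubate 6 h at 37 C with 5% CO2; transfer compounds from DMSO stocks by pin tool; incubate 18 h at 37 C; add One-Glo; measure luminescence 30 min later.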

[7] = qHTS assay to identify small molecule agonists of the estrogen related receptor signaling pathway with the pleiotropic PPARgamma coactivator (PGC) from Tox21 10K library (AID 1224842); also: nearly all actives have a fitted effect of over 15% in size
Outline: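 PGC/ERR reporter cells (NTP line) were seeded 2,000 per well, rested 6 h at 37 C/5% CO2, then pin-dosed with compounds in DMSO for 18 h at 37 C; luciferase read by One-Glo luminescence after 30 min at room temperature.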

[8] = target: Thyrotropin receptor (Homo sapiens) (UniProt P16473); assay: qHTS assay to identify small molecule agonists of the thyroid stimulating hormone receptor (TSHR) signaling pathway (AID 1224843; calls by dose curve; also: nearly all actives have a fitted effect of over 45% in size)
Outline: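 Using 15 concentrations per compound in triplicate, cAMP production was monitored in TSHR-HEK293 cells after 30 min compound incubation at RT; HTRF reagents followed, with fluorescence intensity recorded after 1 h.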

[9] = target: Nuclear receptor subfamily 1 group I member 3 (Homo sapiens) (UniProt Q14994); assay: qHTS assay to identify small molecule agonists of the constitutive androstane receptor (CAR) signaling pathway (AID 1224839);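 also: HepG2 cells stably carrying human CAR and a CYP2B6 luciferase reporter; series mostly up to about 92 µM; nearly all actives have a fitted effect of over 15% in size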
Outline: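 HepG2 cells stably co-transfected with hCAR and a CYP2B6-2.2kb luciferase reporter; compounds at 15 concentrations with 0.75 uM PK11195 present. After 24 hr at 37 C, luciferase read by ONE-Glo luminescence.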

Measured: Potency

Sequence of Luciferin 4-monooxygenase (Photinus pyralis) (P08659 whole entry, looked up): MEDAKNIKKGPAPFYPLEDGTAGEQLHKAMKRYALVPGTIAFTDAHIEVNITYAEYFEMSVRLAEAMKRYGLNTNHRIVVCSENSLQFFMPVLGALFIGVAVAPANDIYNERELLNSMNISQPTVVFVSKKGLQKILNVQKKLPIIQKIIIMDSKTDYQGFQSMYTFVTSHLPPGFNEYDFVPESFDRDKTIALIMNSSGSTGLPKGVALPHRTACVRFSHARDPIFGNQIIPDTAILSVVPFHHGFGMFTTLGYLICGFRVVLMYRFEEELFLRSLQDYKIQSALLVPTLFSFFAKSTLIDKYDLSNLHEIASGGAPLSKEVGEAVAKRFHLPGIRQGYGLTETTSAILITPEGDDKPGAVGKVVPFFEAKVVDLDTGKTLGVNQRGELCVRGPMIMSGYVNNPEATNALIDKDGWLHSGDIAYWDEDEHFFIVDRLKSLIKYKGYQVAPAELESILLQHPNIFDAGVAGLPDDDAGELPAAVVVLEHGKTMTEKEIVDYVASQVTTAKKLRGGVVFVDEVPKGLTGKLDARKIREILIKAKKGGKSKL
Sequence of Thyrotropin receptor (Homo sapiens) (P16473 whole entry, looked up): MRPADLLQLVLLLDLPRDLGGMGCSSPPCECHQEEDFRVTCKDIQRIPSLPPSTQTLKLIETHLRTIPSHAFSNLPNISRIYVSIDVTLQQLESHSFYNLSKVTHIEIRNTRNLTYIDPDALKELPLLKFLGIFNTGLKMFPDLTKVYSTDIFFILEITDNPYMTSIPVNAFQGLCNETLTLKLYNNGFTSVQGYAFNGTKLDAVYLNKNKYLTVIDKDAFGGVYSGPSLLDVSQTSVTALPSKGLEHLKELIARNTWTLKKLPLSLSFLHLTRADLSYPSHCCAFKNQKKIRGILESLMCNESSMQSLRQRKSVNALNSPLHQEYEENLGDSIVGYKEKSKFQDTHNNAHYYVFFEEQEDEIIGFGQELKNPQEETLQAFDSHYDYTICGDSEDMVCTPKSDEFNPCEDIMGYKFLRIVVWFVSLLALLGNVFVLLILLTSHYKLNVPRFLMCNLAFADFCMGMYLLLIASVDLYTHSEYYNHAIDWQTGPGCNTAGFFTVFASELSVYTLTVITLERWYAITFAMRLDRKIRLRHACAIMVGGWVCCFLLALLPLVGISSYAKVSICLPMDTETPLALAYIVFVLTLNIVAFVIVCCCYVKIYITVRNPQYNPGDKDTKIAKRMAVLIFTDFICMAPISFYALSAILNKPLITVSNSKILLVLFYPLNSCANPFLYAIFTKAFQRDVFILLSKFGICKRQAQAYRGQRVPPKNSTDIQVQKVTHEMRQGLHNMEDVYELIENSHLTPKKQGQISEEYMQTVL
Sequence of Nuclear receptor subfamily 1 group I member 3 (Homo sapiens) (Q14994 whole entry, looked up): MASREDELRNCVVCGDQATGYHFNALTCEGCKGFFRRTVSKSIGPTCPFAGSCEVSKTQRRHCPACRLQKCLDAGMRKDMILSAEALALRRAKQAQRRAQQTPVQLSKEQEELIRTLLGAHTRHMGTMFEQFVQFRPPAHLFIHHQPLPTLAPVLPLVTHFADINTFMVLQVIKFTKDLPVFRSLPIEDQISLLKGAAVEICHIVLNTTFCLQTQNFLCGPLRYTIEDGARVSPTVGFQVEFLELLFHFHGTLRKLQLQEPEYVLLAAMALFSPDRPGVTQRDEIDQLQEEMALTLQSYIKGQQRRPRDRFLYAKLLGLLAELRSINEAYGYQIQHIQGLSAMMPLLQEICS

C=CCc1ccccc1O
inactive: [1] | [2] | [3] | [4] | [5] | [6] | [7]

CC1(C)[C@H](C(=O)O[C@H](C#N)c2cccc(Oc3ccccc3)c2)[C@@H]1C=C(Br)Br
inactive: [1] | [2] | [3] | [4] | [5] | [6] | [7]

O=[N+]([O-])O[C@H]1CO[C@H]2[C@@H]1OC[C@H]2O[N+](=O)[O-]
inactive: [1] | [2] | [3] | [4] | [5] | [6] | [7] | [8]

OCC1CO1 (stereo unspecified)
inactive: [1] | [2] | [3] | [4] | [5]

COC(=O)C1(O)c2ccccc2-c2ccccc21
inactive: [1] | [2] | [3] | [4] | [5] | [8]

C[C@H]1[C@@H]2Cc3ccc(O)cc3[C@@]1(C)CCN2C
inactive: [1] | [2] | [3] | [4] | [5] | [6] | [7] | [8]

CCOP(=O)(SC(C)CC)N1CCSC1=O (stereo unspecified)
inactive: [1] | [2] | [3] | [4] | [9] | [8]

CCN(C(C)=O)c1cccc(-c2ccnc3c(C#N)cnn23)c1
inactive: [1] | [2] | [3] | [4] | [5] | [8]

C[C@]12C=CC3=C4CCC(=O)C=C4CC[C@H]3[C@@H]1CC[C@@H]2O
inactive: [1] | [2] | [3] | [4] | [5]

CC(O)CN1CCN(CC(=O)[O-])CCN(CC(=O)[O-])CCN(CC(=O)[O-])CC1.[Gd+3] (stereo unspecified)
inactive: [1] | [2] | [3] | [4] | [5] | [8]

O=C(O)COc1cc(Cl)c(Cl)cc1Cl
inactive: [1] | [2] | [3] | [4] | [5] | [6] | [7] | [8]

C1CCNCC1
inactive: [1] | [2] | [3] | [4] | [5] | [8]

CC(CC(C(N)=O)(c1ccccc1)c1ccccc1)N(C)C (stereo unspecified)
inactive: [1] | [2] | [3] | [4] | [5] | [8]

CCCC[N+]1(C)[C@@H]2CC(OC(=O)[C@H](CO)c3ccccc3)C[C@H]1[C@@H]1O[C@@H]12 (stereo partly specified)
inactive: [1] | [2] | [3] | [4] | [9] | [8]

CCOc1cccc(C2(N3CCN(c4ccccc4)CC3)CCC(C)CC2)c1 (stereo unspecified)
inactive: [1] | [2] | [3] | [4] | [9] | [5] | [8]

Cc1ccc(N)c(C)c1
inactive: [1] | [2] | [3] | [4] | [5]

CCCC1CCCCN1 (stereo unspecified)
inactive: [1] | [2] | [3] | [4] | [9] | [5] | [8]

O=C1NC(=O)C(=O)C(=O)N1
inactive: [1] | [2] | [3] | [4] | [5] | [8]

Cc1nnc(-c2ccccc2)c(=O)n1N
inactive: [1] | [2] | [3] | [4] | [9] | [8]

C[N+](C)(C)CC1CO1 (stereo unspecified)
inactive: [1] | [2] | [3] | [4] | [5] | [8]

Cc1cccc(C)c1NC1=NCCCS1
inactive: [1] | [2] | [3] | [4] | [5] | [8]

CNC(=O)Oc1cccc(N=CN(C)C)c1
inactive: [1] | [2] | [3] | [4] | [9] | [5] | [8]

O=C(O)c1cc(I)cc(I)c1I
inactive: [1] | [2] | [3] | [4] | [9] | [5] | [8]

NP(N)(=O)NC(=O)c1ccc(F)cc1
inactive: [1] | [2] | [3] | [4] | [5] | [6] | [7] | [8]

CN(C1CCCCC1)C1CCCCC1
inactive: [1] | [2] | [3] | [4] | [9] | [8]

CCC1CCC(=O)O1 (stereo unspecified)
inactive: [1] | [2] | [3] | [4] | [5] | [8]

CC(C)CCCCCCCOC(=O)c1ccccc1C(=O)OCCCCCCCC(C)C
inactive: [1] | [2] | [3] | [4] | [9] | [6] | [7] | [8]

C[C@H]1O[C@H](OC2[C@@H](O)[C@@H](O)C(O)[C@H](O)[C@H]2O)[C@@H](N)C[C@@H]1N=C(N)C(=O)O (stereo partly specified)
inactive: [1] | [2] | [3] | [4] | [9] | [5] | [8]

CCCC[N+](CCCC)(CCCC)CCCC
inactive: [1] | [2] | [3] | [4] | [5] | [7]

CCOC(=O)c1cncn1C(C)c1ccccc1 (stereo unspecified)
inactive: [1] | [2] | [3] | [4] | [5] | [6] | [7] | [8]

CCCBr
inactive: [1] | [2] | [3] | [4] | [5] | [8]

CCCCCCCCP(=O)(O)O
inactive: [1] | [2] | [3] | [4] | [5] | [8]

Oc1cccc(Cl)c1
inactive: [1] | [2] | [3] | [4] | [5] | [6] | [7] | [8]
